Only some compounds are listed: those with a hit (about 1.1% of all), similar ones and a draw of the others.
ALOX12 inh – blocks human arachidonate 12S-lipoxygenase; P18054; purified 12hLO, xylenol orange hydroperoxide absorbance; Potency, µM (highest dose often 108 µM), without a hit: at the top dose activity change, negative = inhibition, hits mostly inhibitors; actives 1.1% (n = 580,000); AID 1671190; also: % is scaled to controls: 0 for no effect and ±100 for the full control effect
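Purified human 12hLO at 150 nM in 25 mM Hepes, 0.01% Triton X-100, pH 7.0, preincubated 15 min at room temperature with compound. Reaction started with 40 uM arachidonic acid, 30 min at room temperature. Hydroperoxide measured by Fe-xylenol orange, 573/405 nm absorbance ratio.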
USP2a inh – inhibitors of human ubiquitin-specific protease USP2a. O75604. USP2 core, Ub-CHOP2 coupled fluorogenic reporter, 485/531. Potency, µM (highest dose often 38.3 µM), without a hit: top-dose activity change, negative = inhibition, most hits filed as inhibitors. actives 0.01% (n = 330,000). AID 463254;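 also: plate controls were DMSO wells for no effect and full inhibition by NEM control for full effect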
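USP2 core (10nM final) preincubated 30min RT with compound in 20mM Tris-HCl pH 8.0, 2mM CaCl2, 2mM beta-mercaptoethanol, 0.05% CHAPS; 25nM Ub-CHOP2 plus 25nM reporter substrate added, fluorescence (Ex485/Em531) read after 60min.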
TSG101-PTAP inh – blocks PTAP/TSG101 interaction to inhibit HIV-1 budding. Q99816. Fluorescence polarization, FITC-PTAP peptide / Tsg101 binding. Potency, µM (titrated, usually from 115 µM), inactives show top-dose activity change, negative = inhibition, actives largely listed as inhibitors. 340,000 tested, under 10 active. AID 493005; active = well fitted inhibition curve with a large enough effect in the main read-out, with a control signal flat, not every such curve was filed as active; inconclusive = small, poorly fitted or top-dose-only effect, or effect the other way, or a change in a side signal; inactive = no such curve, though single readings can be large or run the other way; also: % of control where 0% means no effect
Target sequence (Q99816 whole entry, looked up): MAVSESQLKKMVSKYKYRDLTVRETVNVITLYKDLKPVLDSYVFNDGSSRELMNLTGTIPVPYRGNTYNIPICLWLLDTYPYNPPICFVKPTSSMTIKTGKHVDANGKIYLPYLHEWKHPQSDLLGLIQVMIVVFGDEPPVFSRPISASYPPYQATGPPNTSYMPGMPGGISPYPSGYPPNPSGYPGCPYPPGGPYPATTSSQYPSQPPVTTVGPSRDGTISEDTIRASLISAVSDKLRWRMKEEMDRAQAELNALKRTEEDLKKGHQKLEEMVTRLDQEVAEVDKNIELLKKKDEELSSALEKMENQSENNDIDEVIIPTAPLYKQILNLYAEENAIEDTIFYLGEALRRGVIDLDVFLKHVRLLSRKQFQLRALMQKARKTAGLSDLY
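FP read-out: FITC-PTAP peptide, 50 nM final, binding Tsg101 binding domain, 10 uM final; 20 min, r.t.; 10 mM HEPES pH 7.5, 0.15 M NaCl, 0.01% Tween 20, 3 mM EDTA, 0.1 mM TCEP.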
Eya2 inh – Eya2 (human) phosphatase inhibition. recombinant Eya2, OMFP fluorescence dephosphorylation (OMFP is methylfluorescein phosphate). actives 0.006% (n = 330,000). Potency, µM (titrated, usually from 76.9 µM), for the others: at the highest dose activity, negative = inhibition, usual class: inhibitors; also: % is scaled to controls: 0 for no effect and ±100 for the full control effect
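Eya2 (0.2 uM) preincubated 10 min at ambient with compound, then OMFP substrate added at 50 uM; 10 min reaction in 50 mM HEPES pH 7.5, 50 mM NaCl, 5 uM MgCl2, 0.05% BSA, 1 mM DTT. Fluorescence read at Ex 485/Em 525 nm.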
Numbers without * were called inactive; ? = inconclusive; · = no result given; ! = not confirmed by another sample; [ ] = another dose, or the depositor's remark. Unless noted, calls follow the shape of the dose curve; as a rule, active = well fitted curve in the direction sought with a large enough effect; inconclusive = small, poorly fitted or top-dose-only effect, or another doubt; inactive = no such curve, though single readings can be large; an effect the other way counts as inactive or inconclusive. Potency is read from the fitted curve at half-maximal effect.

SMILES | ALOX12 inh | USP2a inh | TSG101-PTAP inh | Eya2 inh
COc1ccc(CN2C(=O)CC(=O)NC2=S)cc1 | 44.7µM* | -1.0% | -1.8% | 15.7%
O=C1NC(=O)C(=Cc2ccc(Cl)cc2)C(=O)N1 | 39.8µM* | · | · | ·
O=C(NC[C@H]1C[C@@H]2CCN1C[C@@H]2CN1CCN(c2ccc(F)cc2)CC1)c1ccco1 | 23.8%[176 µM] | · | · | ·
Cc1nc(-c2ccccc2)cc([C@H]2CN3CC[C@H]2C[C@@H]3CNC(=O)NC(C)C)n1 | 25.1µM* | · | · | ·
O=C(c1ccc(C(F)(F)F)cc1)N1CCC(C(=O)O)(c2ccccc2)CC1 | 2.6%[6.33 µM] | · | · | ·
CC(C)CN1Cc2ccccc2-n2ccnc2C12CCN(C(=O)c1cccc(F)c1)CC2 | 4.6% | · | · | ·
O=C/C=C/c1ccccc1 | 0.5% | 2.8% | -2.6% | 6.6%
CN(Cc1ccccc1)Cc1cn(C[C@H]2CC3CCN2C[C@@H]3C(=O)NC2CC2)nn1 (stereo not given in full) | -5.4%[176 µM] | · | · | ·
COc1cc2c(cc1OC1CCCC1)NC(=O)C21CCN(Cc2cccc(O)c2)CC1 | -4.4%[176 µM] | · | · | ·
COc1ccc(CCNCc2ccc(Cl)cc2)cc1 | 14.1µM* | · | · | ·
COc1ccc(CNC[C@H]2C[C@@H]3CCN2C[C@@H]3c2cc(-c3cccs3)nn2C)cc1 | 71.4%[176 µM] | · | · | ·
COc1ccc(-c2cc([C@H]3CN4CC[C@H]3C[C@@H]4CNC(=O)Nc3cccc4ccccc34)n(C)n2)cc1OC | 0.2% | · | · | ·
Cc1cccc(-n2c(O)c(C)c(=O)[nH]c2=S)c1 | 44.7µM* | 2.8% | -7.7% | -3.4%
COc1ccc(CN2C(=O)NC(=O)/C(=C\c3cc(OC)c(OC)c(OC)c3)C2=O)cc1 | ? | -0.8% | -0.4% | 14.3%
O=C1NC(=O)C(=Cc2ccc3ccccc3c2)C(=O)N1 | ? | 3.3% | -3.9% | 9.0%
O=C(Cc1c(F)cccc1Cl)N1CCN(Cc2ccccc2)CC(O)C1 (stereo not given) | 33.7% | · | · | ·
CN1C(=O)C(C2(O)C(=O)N(Cc3ccccc3)c3cc([N+](=O)[O-])ccc32)c2ccccc21 (stereo not given) | -8.3% | · | · | ·
CCCCc1ccc2[nH]c(C)c(CCN)c2c1 | 3.16µM* | · | · | ·
C[CH2][Hg][S]c1ccccc1C(=O)O | 5.62µM* | · | -3.0% | ·
COc1ccc(CO)cc1 | 17.7%[176 µM] | · | · | ·
O=C1NC(=S)NC(=O)C1Cc1ccccc1 | 28.2µM* | · | 1.3% | ·
O=C1CC(=O)N(c2cccc(Br)c2)C(=O)N1 | -26.1% | 0.1% | -8.6% | 14.5%
Cc1cccc(OCCn2cccc2/C=C2/C(=O)NC(=O)N(Cc3ccco3)C2=O)c1 | -71.7% | -3.4% | 1.4% | 0.0%
C=CCN1CCc2cccc3c2[C@H]1Cc1ccc(O)c(O)c1-3 | 7.94µM* | -1.1% | -3.8% | -7.6%
CC(C)c1ccc(N2C(=O)NC(=O)/C(=C\C=C\c3ccco3)C2=O)cc1 | 10µM* | 7.7% | -7.4% | 16.8%
SMILES | ALOX12 inh | USP2a inh | TSG101-PTAP inh | Eya2 inh
O=C(O)c1ccccc1SSc1ccccc1C(=O)O | ? | -0.9% | -6.4% | ?
COc1cccc(-n2c(/C=C/c3ccc(O)c(O)c3)nc3ccccc3c2=O)c1 | 31.6µM* | -1.3% | 1.8% | ?
CN1CCCC(C(=O)N2C3CCC2CN(Cc2cccnc2)C3)C1 (stereo not given) | 2.0%[6.33 µM] | · | · | ·
CC[C@H]1CN2CC[C@H]1C[C@@H]2CN(Cc1cccs1)Cc1cccs1 | 44.8%[176 µM] | · | · | ·
COc1ccc2[nH]c(C)c(CCNCc3ccc(F)cc3F)c2c1 | 1µM* | · | · | ·
Cc1ccc(N2C(=O)NC(=O)/C(=C\c3cc(C)n(-c4sc5c(c4C#N)CCCC5)c3C)C2=O)cc1 | 35.5µM* | 0.4% | -9.0% | -18.6%
O=C1NC(=S)NC(=O)C1C/C=C/c1ccccc1 | 3.98µM* | 2.6% | -5.0% | 9.2%
COc1ccc(CNCCc2c[nH]c3ccccc23)cc1 | 0.631µM* | · | · | ·
Clc1ccccc1CN1CCN(c2ccccc2)CC1 | 0.891µM* | 1.4% | -7.7% | 2.8%
CC(=O)c1ccc2c(c1)C1C(Cl)C(Sc3ccccc3[N+](=O)[O-])CC1C(C(=O)O)N2 (stereo not given) | 11.2µM* | 2.3% | 2.2% | -2.4%
CCOC(=O)CC(SP(=S)(OC)OC)C(=O)OCC (stereo not given) | 23.3µM*! | · | · | ·
CN1CCC(OC(=O)Cc2ccccc2)CC1 | ? | 3.1% | -10.0% | -4.2%
COc1ccc(N2C(=O)/C(=C/c3ccc(N(C)C)o3)C(=O)NC2=S)cc1 | ? | 9.0% | ? | 7.2%

Screening results (PubChem)
